Potency, outcome and max activation data for nine molecules are collected here from PubChem BioAssay (Tox21).

Assay [1] is described as follows: qHTS assay to identify small molecule agonists of the estrogen receptor alpha (ER-alpha) signaling pathway in the presence of an antagonist - cell viability counter screen (AID 1259386).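 Also: cells exposed to compounds for 22 h at 37 °C before the viability read; nearly all actives have a fitted effect of over 30% in size.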 Also: potency is read from the fitted curve at half-maximal effect. The procedure, abridged: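 VM7Luc4E2, stripped-serum pre-culture 5 d; 24hr plating; +ICI-182,780 10.0nM final; cpds 15 conc, 22hr, 37C/5% CO2; CellTiter-Fluor added at 21hr, fluorescence 1hr later.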
A general note: Quantitative high-throughput screening tests each substance at several concentrations.

Assay [2] addresses Progesterone receptor (Homo sapiens) (UniProt P06401). The experiment in a line: qHTS assay to identify small molecule agonists of the progesterone receptor (PR) signaling pathway (AID 1346784; calls by dose curve; also: nearly all actives have a fitted effect of over 30% in size). A digest of the protocol:
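Agonist mode, quantitative HTS format in a HEK 293T line expressing a UAS-controlled beta-lactamase reporter; 16 hr compound exposure at 37C in 2% charcoal-stripped FBS, then LiveBLAzer B/G FRET fluorescence.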

Assay [3] has the same target. As to the kind of experiment: qHTS assay to identify small molecule antagonists of the progesterone receptor (PR) signaling pathway (AID 1346795; active = well fitted inhibition curve with a large enough effect in the signal ratio in the repeat runs, not every such curve was filed as active; the % refers to the signal ratio; also: potency is read from the fitted curve at half-maximal effect). The procedure, abridged: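 HEK293T PR-UAS-bla reporter cells in charcoal-stripped serum (2%) received compound after a 6 hr settling period, followed by R5020 agonist at 1 nM final; 16 hr incubation preceded the FRET substrate step and fluorescence measurement.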

Assay [4] in a line: qHTS assay to identify small molecule antagonists of the TGF-beta/Smad signaling pathway - cell viability counter screen (AID 1346824). Also: nearly all actives have a fitted effect of over 50% in size. Also: potency is read from the fitted curve at half-maximal effect. A digest of the protocol: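 Cytotoxicity counter-screen run in the same wells as the beta-lactamase Smad reporter read: CellTiter-Glo luminescence after 30 min at room temperature. HEK 293T SBE-bla cells had 5 hr compound exposure at 37 C with TGF-beta1 (0.25 ng/mL stock).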

Assay [5] in a line: qHTS assay to identify small molecule agonists of the TGF-beta/Smad signaling pathway (AID 1346859; active = well fitted activation curve with a large enough effect in the signal ratio in the repeat runs, not every such curve was filed as active; the % refers to the signal ratio; also: series mostly up to about 77 µM). A digest of the protocol: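 Smad-responsive beta-lactamase reporter cells (HEK 293T) received compounds from DMSO stocks after overnight attachment, were incubated 5 hr, then treated 2 hr with FRET substrate before dual-emission fluorescence measurement (405 nm excitation).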

A short description of assay [6]: Caspase-3/7 induction in HepG2 cells by small molecules, qHTS assay (AID 1346978). Also: nearly all actives have a fitted effect of over 15% in size. Also: potency is read from the fitted curve at half-maximal effect. A digest of the protocol: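 Caspase-3/7 induction was measured by Caspase-Glo 3/7 luminescence (30 min, room temperature) after a 17 hr compound exposure of wild-type HepG2 cells seeded at 2,000 per well and pre-incubated 5 hr.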
The nature of assay [7]: Caspase-3/7 induction in CHO-K1 cells by small molecules, qHTS assay (AID 1346980). Also: nearly all actives have a fitted effect of over 15% in size. The procedure, abridged:
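Luminescent Caspase-Glo 3/7 read (30min, room temperature) quantified apoptosis induction. Cells were wild-type CHO-K1, treated with compound for 17hr at 37 C and 5% CO2.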

In assay [8] the target is Nuclear receptor subfamily 1 group I member 2 (Homo sapiens) (UniProt O75469). The experiment in a line: Human pregnane X receptor (PXR) small molecule agonists, qHTS assay (AID 1346982). Also: nearly all actives have a fitted effect of over 35% in size. Also: potency is read from the fitted curve at half-maximal effect. A digest of the protocol: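 Luciferase signal from ONE-Glo (30 min, room temperature) measured activation of hPXR-driven CYP3A4 reporter expression in PXR-Luc HepG2 cells treated with compounds for 24 hr at 37 C.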
Sequence of Nuclear receptor subfamily 1 group I member 2 (Homo sapiens) (O75469 whole entry, looked up): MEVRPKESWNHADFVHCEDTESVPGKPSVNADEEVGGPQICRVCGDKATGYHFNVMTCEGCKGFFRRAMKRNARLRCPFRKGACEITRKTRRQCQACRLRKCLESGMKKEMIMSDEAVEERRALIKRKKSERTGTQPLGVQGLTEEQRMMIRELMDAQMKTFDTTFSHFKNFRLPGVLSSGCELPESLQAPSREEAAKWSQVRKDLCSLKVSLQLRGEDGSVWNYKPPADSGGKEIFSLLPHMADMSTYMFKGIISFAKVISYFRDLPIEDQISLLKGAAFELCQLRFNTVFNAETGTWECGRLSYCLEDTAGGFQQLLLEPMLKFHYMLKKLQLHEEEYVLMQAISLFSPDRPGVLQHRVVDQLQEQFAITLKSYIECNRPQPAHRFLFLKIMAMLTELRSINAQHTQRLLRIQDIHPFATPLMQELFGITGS

For assay [9], the target named is Cytochrome P450 2D6 (Homo sapiens) (UniProt P10635). The experiment in a line: Cytochrome P450 Family 2 Subfamily D Member 6 (CYP2D6) small molecule antagonists: luciferase reporter qHTS assay (AID 1671196). Also: nearly all actives have a fitted effect of over 50% in size. Also: potency is read from the fitted curve at half-maximal effect. The procedure, abridged: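 Read-out is luminescence from luciferin formed by CYP2D6 turnover of a proluciferin substrate, recorded as relative luminescence units. Reactions ran 1 h at room temperature after NADPH regeneration solution was added.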
Sequence of Cytochrome P450 2D6 (Homo sapiens) (P10635 whole entry, looked up): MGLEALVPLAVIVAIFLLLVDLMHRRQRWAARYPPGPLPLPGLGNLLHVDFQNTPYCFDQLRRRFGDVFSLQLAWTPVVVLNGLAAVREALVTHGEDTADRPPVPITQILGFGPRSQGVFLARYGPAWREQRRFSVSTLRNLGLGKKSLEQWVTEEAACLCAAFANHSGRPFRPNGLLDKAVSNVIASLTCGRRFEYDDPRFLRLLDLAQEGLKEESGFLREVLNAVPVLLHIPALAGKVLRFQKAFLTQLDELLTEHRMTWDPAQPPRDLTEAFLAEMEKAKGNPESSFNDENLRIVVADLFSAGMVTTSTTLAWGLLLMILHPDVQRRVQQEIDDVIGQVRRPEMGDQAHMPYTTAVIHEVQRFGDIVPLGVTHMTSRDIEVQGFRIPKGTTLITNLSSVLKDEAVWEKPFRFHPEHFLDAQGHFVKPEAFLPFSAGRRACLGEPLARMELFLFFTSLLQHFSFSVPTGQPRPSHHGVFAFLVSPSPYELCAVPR

A short description of assay [10]: qHTS assay to identify small molecule antagonists of the progesterone receptor (PR) signaling pathway - cell viability counter screen (AID 1346798). Also: nearly all actives have a fitted effect of over 50% in size. Also: potency is read from the fitted curve at half-maximal effect. A digest of the protocol: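 Same-well multiplex: after 16 hr at 37C with compound and R5020 stimulation, HEK293T cells carrying a UAS-bla reporter received LiveBLAzer substrate (2 hr RT), then CellTiter-Glo (30 min RT) for luminescent viability.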

A short description of assay [11]: qHTS assay to identify small molecule agonists of the progesterone receptor (PR) signaling pathway - cell viability counter screen (AID 1346799; calls by dose curve; also: nearly all actives have a fitted effect of over 45% in size; also: potency is read from the fitted curve at half-maximal effect). A digest of the protocol: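 Counter screen for cytotoxicity: compound-treated PR-UAS-bla HEK293T cells (16 hr, 37C, 5% CO2) were assayed with CellTiter-Glo, luminescence measured after 30 min at room temperature.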
Assay [12] can be described thus: qHTS assay to identify small molecule agonists of the TGF-beta/Smad signaling pathway - cell viability counter screen (AID 1346829). Also: nearly all actives have a fitted effect of over 45% in size. Also: potency is read from the fitted curve at half-maximal effect. A digest of the protocol:
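CellTiter-Glo luminescence readout; SBE-bla HEK 293T cells, overnight plating, compound 5 hr at 37 C/5% CO2, then bla substrate 2 hr RT, then CellTiter-Glo 30 min RT.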

For assay [13], the target named is Thyrotropin-releasing hormone receptor (Homo sapiens) (UniProt P34981). The experiment in a line: qHTS assay to identify small molecule antagonists of the thyrotropin-releasing hormone receptor (TRHR) signaling pathway (AID 1346877; active = well fitted inhibition curve with a large enough effect in the repeat runs, not every such curve was filed as active; also: series mostly up to about 51 µM). A digest of the protocol:
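Intracellular calcium fluorescence, read kinetically every second over 3 min, reports TRH-evoked signalling in HEK293 cells carrying TRHR. Test compounds were added 5 min ahead of a 1 nM TRH challenge.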

Assay [14] shares this target. As to the kind of experiment: qHTS assay to identify small molecule agonists of the thyrotropin-releasing hormone receptor (TRHR) signaling pathway (AID 1346891; calls by dose curve;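 also: HEK293 cells expressing TRHR with calcium dye readout; series mostly up to about 58 µM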). The procedure, abridged: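 Agonist-mode calcium mobilisation screen: TRHR-transfected HEK293 cells cultured overnight (18 h), dye-loaded for 2 h at 37 °C, exposed to compounds, and monitored by fluorescence for 3 min.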

Assay [15] in a line: Human pregnane X receptor (PXR) small molecule agonists, qHTS cell viability counter screen (AID 1346977). Also: nearly all actives have a fitted effect of over 50% in size. Also: potency is read from the fitted curve at half-maximal effect. The procedure, abridged:
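Measures live-cell protease fluorescence (CellTiter-Fluor) in PXR-Luc HepG2 cells treated 24hr with compounds at 37C. Cells had 5hr to attach before pin transfer of DMSO solutions.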

Assay [16] in a line: Caspase-3/7 induction in CHO-K1 cells by small molecules, qHTS cell viability counter screen (AID 1346979). Also: nearly all actives have a fitted effect of over 35% in size. Also: potency is read from the fitted curve at half-maximal effect. A digest of the protocol:
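In the same wells as the caspase read, viability of compound-treated wild-type CHO-K1 cells was assessed using CellTiter-Fluor, added after 16hr at 37C and measured by fluorescence following 1hr further incubation.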

Assay [17] can be described thus: Caspase-3/7 induction in HepG2 cells by small molecules, qHTS cell viability counter screen (AID 1346981). Also: nearly all actives have a fitted effect of over 30% in size. Also: potency is read from the fitted curve at half-maximal effect. The procedure, abridged: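 HepG2, WT, 2,000 cells/well; 5 hr pre-incubation 37 C/5% CO2; compound pin-transferred from DMSO; 16 hr exposure; CellTiter-Fluor, 1 hr; fluorescence read.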
Assay [18] deals with Nuclear receptor subfamily 1 group I member 2 (Rattus norvegicus) (UniProt Q9R1A7). As to the kind of experiment: Rat pregnane X receptor (rPXR) activation by small molecules, qHTS assay (AID 1346983). Also: nearly all actives have a fitted effect of over 20% in size. Particulars: rPXR luciferase reporter cells, One-Glo luminescence, 24 h; active compounds read high. A digest of the protocol: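 Luminescent readout (One-Glo luciferase, 30 min room temperature) followed 24 hr compound treatment at 37 C of rPXR cells plated 2,000 per well and preincubated 5hr; qHTS format with compounds delivered in DMSO.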
Sequence of Nuclear receptor subfamily 1 group I member 2 (Rattus norvegicus) (Q9R1A7 whole entry, looked up): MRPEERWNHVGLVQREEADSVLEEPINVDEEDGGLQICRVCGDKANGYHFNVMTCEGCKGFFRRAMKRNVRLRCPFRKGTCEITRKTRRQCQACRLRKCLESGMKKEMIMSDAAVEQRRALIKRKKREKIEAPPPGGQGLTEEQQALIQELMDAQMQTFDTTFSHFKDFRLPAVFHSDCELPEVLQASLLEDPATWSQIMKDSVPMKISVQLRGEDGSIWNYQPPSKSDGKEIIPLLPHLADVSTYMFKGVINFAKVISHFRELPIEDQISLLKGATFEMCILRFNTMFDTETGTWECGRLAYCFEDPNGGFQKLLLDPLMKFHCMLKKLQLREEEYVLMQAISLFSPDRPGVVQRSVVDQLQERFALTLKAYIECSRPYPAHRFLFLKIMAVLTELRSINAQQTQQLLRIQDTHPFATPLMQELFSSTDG

For assay [19], the target named is Nuclear receptor subfamily 1 group I member 2 (Homo sapiens) (UniProt O75469). The experiment in a line: Human pregnane X receptor (PXR) activation by small molecules, qHTS assay (AID 1346985). Also: nearly all actives have a fitted effect of over 40% in size. The procedure, abridged:
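DPX-2 cells (HepG2 co-transfected with a PXR response element and a CYP3A4-promoter luciferase construct) were seeded at 2,000 per well, rested 5 hr at 37C, then exposed to DMSO-dissolved compounds for 24 hr. Activation was read as luciferase luminescence.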

“And” between values parts separate entries of the source, which are not always exact repeats. Equal entries are not always repeated. Unmarked numbers belong to inactive results. Records with an inconclusive call do not appear. The source made the active and inactive calls. Unless noted, calls follow the shape of the dose curve; as a rule, active = well fitted curve in the direction sought with a large enough effect in the repeat runs; inconclusive = weak or mixed curves; inactive = no such curve, though single readings can be large; an effect the other way counts as inactive or inconclusive.
% is scaled to controls: 0 for no effect and ±100 for the full control effect.

Sequence of Progesterone receptor (Homo sapiens) (P06401 whole entry, looked up): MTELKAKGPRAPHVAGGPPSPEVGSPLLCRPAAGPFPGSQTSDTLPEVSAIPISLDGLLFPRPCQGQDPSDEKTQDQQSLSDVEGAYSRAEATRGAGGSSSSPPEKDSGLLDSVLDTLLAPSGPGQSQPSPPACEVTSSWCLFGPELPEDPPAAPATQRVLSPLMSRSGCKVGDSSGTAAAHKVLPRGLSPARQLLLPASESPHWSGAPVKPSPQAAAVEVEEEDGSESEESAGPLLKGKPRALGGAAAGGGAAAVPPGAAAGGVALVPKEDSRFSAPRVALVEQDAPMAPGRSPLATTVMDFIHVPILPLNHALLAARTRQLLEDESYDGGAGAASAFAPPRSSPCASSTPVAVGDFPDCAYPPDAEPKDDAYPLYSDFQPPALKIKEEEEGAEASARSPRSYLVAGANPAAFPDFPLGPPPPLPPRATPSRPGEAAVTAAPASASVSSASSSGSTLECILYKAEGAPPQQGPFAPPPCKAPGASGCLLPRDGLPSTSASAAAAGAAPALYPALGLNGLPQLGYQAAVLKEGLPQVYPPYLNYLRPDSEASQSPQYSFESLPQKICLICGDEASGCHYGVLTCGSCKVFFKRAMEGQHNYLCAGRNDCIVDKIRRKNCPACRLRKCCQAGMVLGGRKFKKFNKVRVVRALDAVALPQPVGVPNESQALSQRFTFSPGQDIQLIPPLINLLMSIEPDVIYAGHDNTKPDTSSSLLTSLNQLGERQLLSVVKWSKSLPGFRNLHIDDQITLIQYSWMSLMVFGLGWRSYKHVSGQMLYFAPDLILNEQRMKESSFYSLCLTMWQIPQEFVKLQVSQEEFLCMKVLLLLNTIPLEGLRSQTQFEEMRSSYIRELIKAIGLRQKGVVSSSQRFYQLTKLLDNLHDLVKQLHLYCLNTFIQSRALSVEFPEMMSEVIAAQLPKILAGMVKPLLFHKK
Sequence of Thyrotropin-releasing hormone receptor (Homo sapiens) (P34981 whole entry, looked up): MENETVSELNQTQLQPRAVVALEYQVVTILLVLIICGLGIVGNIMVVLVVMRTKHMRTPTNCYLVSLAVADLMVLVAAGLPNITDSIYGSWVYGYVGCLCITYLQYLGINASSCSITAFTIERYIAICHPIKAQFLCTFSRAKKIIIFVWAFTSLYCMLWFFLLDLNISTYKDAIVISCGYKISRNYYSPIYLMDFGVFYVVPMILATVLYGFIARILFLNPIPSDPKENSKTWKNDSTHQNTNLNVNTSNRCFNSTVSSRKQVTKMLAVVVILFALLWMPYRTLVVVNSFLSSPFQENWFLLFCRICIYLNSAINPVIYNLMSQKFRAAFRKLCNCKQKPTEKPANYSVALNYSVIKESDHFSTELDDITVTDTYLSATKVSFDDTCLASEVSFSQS

Turning to `OC12N=C(c3ccccc3)SC1Cc1cc(Cl)ccc12` (stereo not given), the Potency entry in assay [1], in assay [2], in assay [4], in assay [5], in [6] and in assay [7] was “inactive” each time. For the same molecule, the Potency was 43.3 µM (active) in [3], 10.9 µM (active) in [8] and 39.9 µM (active) in assay [9].
As for `Nc1nc(-c2ccccc2)cs1`, the Potency entry in assay [1], in [2], in assay [10], in assay [11], in assay [4] and in assay [12] was “inactive” each time. The Potency result in assay [5], in [13], in [15], in assay [6], in assay [16] and in assay [17] was “inactive” throughout. In addition, the molecule was classed as inactive in assay [14]. The results for the Potency in assay [8] and in [9] were 27.2 µM (active) and 12.6 µM (active), respectively.
As for `Cc1c(N)cccc1C(F)(F)F`, the Potency entry in [1], in [2], in assay [3], in assay [4], in assay [12] and in [5] was “inactive” in each case. Further, the Potency result in assay [13], in assay [15], in assay [16], in assay [7], in assay [17] and in assay [8] was “inactive” each time. In addition, the Potency entry in assay [9] is “inactive”. Further, the molecule was classed as inactive in assay [14].
As to `CCCCCCCCCCCCCC[N+](C)(C)Cc1ccccc1`, the Potency entry in assay [1], in assay [2], in assay [5], in assay [7], in [8] and in assay [19] was “inactive” in each case. The Potency is 55.3 µM (active) and 5.96 µM (active) in assay [10]; 27.7 µM (active) and 6.68 µM (active) and 12.6 mM (active) in assay [11]; 49.7 µM (active) in [4]; 49.7 µM (active) and 19 µM (active) in assay [12]; 62.1 µM (active) in assay [6]; 43.9 µM (active) and 33.5 µM (active) and 17.8 mM (active) in assay [16]. The Potency in [17] was 69.6 µM (active); in [9] it was 908 nM (active) and 1.1 µM (active). For the same molecule, the max activation in assay [18] is -5.38%.
With `CC(N=C(NC#N)Nc1ccncc1)C(C)(C)C` (stereo not given), the Potency result in [1], in assay [2], in assay [3], in [4], in assay [12] and in assay [5] was “inactive” each time. The Potency entry in assay [13], in [15], in assay [6], in assay [16] and in assay [17] was “inactive” in each case. For the same molecule, in assay [14], the call was inactive. Besides, in assay [18], the max activation is -8.82%.
For `[Cl][Pt-2]([Cl])([Cl])[Cl]`, the Potency result in [1], in assay [2], in assay [3], in assay [10], in [4] and in assay [12] was “inactive” in each case. The Potency entry in assay [5], in assay [13], in assay [6], in assay [7], in assay [17] and in [8] was “inactive” throughout. In assay [14], the molecule was called inactive. Besides, in assay [9], the Potency is 40.1 µM (active).
`COCCOc1cc2cc(C(=O)NC3CCN(C(C)C)CC3)n(CC(=O)Nc3ccc(Cl)cn3)c2cn1`: the Potency result in assay [1], in assay [2], in assay [3], in [10], in assay [4] and in assay [12] was “inactive” throughout. In addition, the Potency result in assay [13], in assay [6], in assay [16], in assay [7], in assay [17] and in assay [8] was “inactive” in each case. Further, the Potency entry in assay [9] was “inactive”. For the same molecule, the molecule was called inactive in assay [14]. In [15], the Potency was 53.9 µM (active).
Consider `Cl[Si](Cl)(c1ccccc1)c1ccccc1`, for which the Potency result in [1], in assay [2], in assay [10], in [11], in assay [4] and in assay [12] was “inactive” throughout. For the same molecule, the Potency result in [5], in assay [13], in assay [15], in [6] and in [16] was “inactive” throughout. In addition, the call in assay [14] was inactive.
As to `COc1cc(S(=O)(=O)O)c(C)cc1N=Nc1c(O)ccc2cc(S(=O)(=O)O)ccc12`, the Potency is 17.2 µM (active) in assay [1], 15.4 µM (active) in assay [16], 19.3 µM (active) in assay [17] and 35.6 µM (active) in [9]. The Potency result in assay [2], in [10], in assay [11], in assay [4], in [12] and in assay [13] was “inactive” each time. In addition, the Potency entry in [6] and in [8] was “inactive” in each case. In addition, the molecule was classed as inactive in assay [14].
